Source: PubChem (National Center for Advancing Translational Sciences (NCATS))
Hits are enriched below; roughly 7.3% of the tested compounds scored in any of these assays.
NPC1 promoter act = activates the NPC1 promoter. Huh7 NPC1 promoter luciferase reporter, 24 h. Potency, µM (series often up to 9.22 µM), usual class: activators. 2.4% of 320,000 active. AID 485313; also: nearly all actives have a fitted effect of over 60% in size
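Stable NPC1-promoter luciferase Huh7 line; cpd (DMSO) 24 h, 37 °C, 5% CO2; Amplite luciferase reagent 10 min RT; luminescence readout. qHTS format.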
KinaseGlo FLuc = counter-screen: inhibitors of Kinase-Glo firefly luciferase; Kinase-Glo luciferase, ATP luminescence, 8 min; 0.28% of 200,000 active; Potency, µM (doses to about 38.3 µM), actives largely listed as inhibitors; AID 1379; Q27757; also: nearly all actives have a fitted effect of over 60% in size
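Recombinant Kinase-Glo luciferase, 10 uM ATP (linear range), luciferin; imidazole pH 7.2 / KCl / MgCl2 / Tween / BSA buffer; 8 min RT; luminescence.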
FLuc modulator = inhibits or activates purified firefly luciferase, miR-21 counter-screen | P08659 | purified FLuc, Km substrates, luminescence inhibition | Potency, µM (series often up to 57.5 µM), usual class: inhibitors | 6.9% of 360,000 active | AID 588342; also: nearly all actives have a fitted effect of over 55% in size
Target sequence (P08659 whole entry, looked up): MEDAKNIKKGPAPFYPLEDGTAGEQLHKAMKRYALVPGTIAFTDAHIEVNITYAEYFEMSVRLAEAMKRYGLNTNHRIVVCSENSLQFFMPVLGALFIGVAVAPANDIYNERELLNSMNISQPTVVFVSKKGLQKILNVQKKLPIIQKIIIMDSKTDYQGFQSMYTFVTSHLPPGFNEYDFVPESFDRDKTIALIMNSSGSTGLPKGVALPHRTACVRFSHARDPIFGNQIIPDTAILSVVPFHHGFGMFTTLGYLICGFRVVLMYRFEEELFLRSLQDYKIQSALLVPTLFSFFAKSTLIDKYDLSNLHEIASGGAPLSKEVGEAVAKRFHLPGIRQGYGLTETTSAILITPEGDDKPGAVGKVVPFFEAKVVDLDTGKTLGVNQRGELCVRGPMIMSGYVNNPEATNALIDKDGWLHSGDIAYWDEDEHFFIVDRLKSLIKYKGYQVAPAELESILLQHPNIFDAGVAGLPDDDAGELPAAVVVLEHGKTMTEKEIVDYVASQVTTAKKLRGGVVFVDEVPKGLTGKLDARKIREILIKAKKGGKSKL
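Purified P. pyralis luciferase (10nM final) with 10uM D-luciferin and 10uM ATP (Km levels) in 50mM Tris acetate pH 7.5, 10mM Mg acetate, 0.01% Tween-20, 0.05% BSA; qHTS 6-point titration, ~60 µM downward; luminescence read.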
ELG1 genotox = genotoxicity induction in ELG1-luciferase HEK293T cells. HEK293T ELG1-luciferase reporter, luminescence, 16 h. 1.3% of 330,000 active. Potency, µM (top dose mostly 46 µM), actives largely listed as activators; also: nearly all actives have a fitted effect of over 60% in size
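Step 1: seed 2,000 HEK293T ELG1-luciferase cells per well. Step 2: add compound or DMSO, incubate 16 hr at 37 °C. Step 3: ONE-Glo, 30 min at room temperature, read luminescence.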
SMN2 splice enh = increases expression of the SMN2 splice variant | 2.8% of 210,000 active | HEK293 SMN2-luciferase splicing reporter, luminescence, 30-36 h | Potency, µM (doses to about 46.1 µM), actives largely listed as activators; also: nearly all actives have a fitted effect of over 55% in size
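HEK293 cells carry an SMN2 […]–luciferase reporter in which exon 7 inclusion puts luciferase in frame. Cells were plated 10-12 h before compound addition, then incubated 30-36 h at 37C. ONE-Glo luminescence was read; sodium butyrate at 4.5 mM final served as control.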
Rab9 prom act = Rab9 promoter activation | Potency, µM (titrated, usually from 9.22 µM), usual class: activators | 2.8% of 320,000 active | Huh7 Rab9 promoter-luciferase reporter, luminescence, 24 h; also: nearly all actives have a fitted effect of over 60% in size
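Luminescence from Amplite-detected luciferase (10 minutes, ambient) reports Rab9 promoter activation. Before that, stable Rab9-luciferase Huh7 cells (1500/well, reduced-serum OP-MEM I plus 10% FBS) were exposed to compound for 24 hours at 37C.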
Large screens that a line does not name were inactive. Calls follow the shape of the dose curve; as a rule, active = well fitted curve in the direction sought with a large enough effect; inconclusive = small, poorly fitted or top-dose-only effect, or another doubt; inactive = no such curve, though single readings can be large; an effect the other way counts as inactive or inconclusive.

O=C(Nc1ccc2c(c1)OCCO2)c1ccc(Br)o1	NPC1 promoter act 1.26µM, KinaseGlo FLuc inconclusive, FLuc modulator 2.13µM, ELG1 genotox inconclusive, SMN2 splice enh 14.1µM, Rab9 prom act 1.58µM
COCCNC(=O)Cc1c(C)c2c(cc(C)c3c(C)coc32)oc1=O	FLuc modulator inconclusive (no result: KinaseGlo FLuc, SMN2 splice enh)
C/C(=N/NC(=O)c1cc2ccccc2cc1O)c1ccco1	NPC1 promoter act 2.8µM, FLuc modulator 5.4µM, ELG1 genotox inconclusive, Rab9 prom act 1.6µM (no result: KinaseGlo FLuc, SMN2 splice enh)
O=C(CSc1cccc[n+]1[O-])Nc1cc(Cl)ccc1[N+](=O)[O-]	none (no result: NPC1 promoter act, KinaseGlo FLuc, FLuc modulator, SMN2 splice enh, Rab9 prom act)
CCC(C)NC(=O)c1cc(C)no1 (stereo unspecified)	none
O=C(CSc1nnc2[nH]c(=O)cc(-c3ccccc3)n12)Nc1ccc(F)cc1F	FLuc modulator 1.9µM (no result: NPC1 promoter act, KinaseGlo FLuc, ELG1 genotox, SMN2 splice enh, Rab9 prom act)
Cc1ccc(C)c(Nc2cc(C)nc3ncnn23)c1	NPC1 promoter act inconclusive, Rab9 prom act 0.1µM (no result: KinaseGlo FLuc, SMN2 splice enh)
Cc1c(C(=O)NCC2CCCO2)oc2ccc(S(=O)(=O)N3CCCCC3)cc12 (stereo unspecified)	none
Cn1c(C(=O)Nc2ccc3c(c2)OCO3)cc2sccc21	NPC1 promoter act 1.41µM, FLuc modulator 3.38µM, ELG1 genotox inconclusive, SMN2 splice enh 12.6µM, Rab9 prom act 1.58µM
CCn1nc(C)c(CNC(=O)Nc2ccc3c(c2)OCO3)c1C	NPC1 promoter act inconclusive, FLuc modulator 24µM, ELG1 genotox inconclusive, SMN2 splice enh inconclusive, Rab9 prom act inconclusive
O=[N+]([O-])c1cccc(-c2cn3ccccc3n2)c1	none (no result: SMN2 splice enh)
CCOc1ccc(NC(=O)c2ccc3[nH]c(C)c(C)c3c2)cc1	FLuc modulator 13.5µM (no result: NPC1 promoter act, KinaseGlo FLuc, ELG1 genotox, SMN2 splice enh, Rab9 prom act)
